Test [1] is described as follows: NCI Yeast Anticancer Drug Screen. Data for the rad50 strain (AID 155).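 Also: 0% = growth of vehicle-only cultures of the same strain.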 Particulars: S. cerevisiae rad50 strain growth inhibition, hits give high values. In short, it runs like this:
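Yeast carrying a defined DNA repair defect were exposed to test compounds, and growth was compared with vehicle-treated controls to give percent inhibition.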

A short description of test [2]: NCI Yeast Anticancer Drug Screen. Data for the mec2-1 strain (AID 157). Particulars: S. cerevisiae mec2-1 strain, hits give high values. In short, it runs like this:
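Cells of the genetically defined mec2-1 yeast strain are incubated with test compound. Inhibition of growth is calculated against vehicle-treated controls.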

The nature of test [3]: NCI Yeast Anticancer Drug Screen. Data for the sgs1 mgt1 strain (AID 161).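 Also: 0% = growth of cultures given vehicle only.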 Particulars: S. cerevisiae sgs1 mgt1 strain, hits give high values. The essentials:
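Mutant yeast exposed to compound; growth scored against vehicle-only wells.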

Test [4] can be described thus: NCI Yeast Anticancer Drug Screen. Data for the cln2 rad14 strain (AID 165).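 Also: 0% = growth equal to vehicle treated cultures.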 Particulars: S. cerevisiae cln2 rad14 strain, hits give high values. In short, it runs like this:
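The screen exposed genetically defined yeast (cln2 rad14) to test compounds and scored growth inhibition relative to vehicle-treated controls.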

The nature of test [5]: NCI Yeast Anticancer Drug Screen. Data for the bub3 strain (AID 167). To be noted: S. cerevisiae bub3 mutant strain, hits give high values. In short, it runs like this:
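Compounds were applied to a genetically altered yeast strain carrying a cell-cycle control defect. Growth inhibition was scored against vehicle-treated controls.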

Test [6] in a line: NCI Yeast Anticancer Drug Screen. Data for the mlh1 rad18 strain (AID 175). Particulars: S. cerevisiae mlh1 rad18 strain growth inhibition, hits give high values. In short, it runs like this: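 Compound-treated yeast growth, normalised to vehicle controls. Strain bears defined DNA repair mutations.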
The mark [7] stands for this setting: at 5.0 µM (retest, dose inferred, filed as 0.5).
Setting [8] is: at 50.0 µM (retest, dose inferred, filed as 5.0).

Each structure is given as a SMILES string. Compounds without any hit were thinned out: in the full panel of roughly 79,000, 15% have a hit. A number with no mark means an inactive call. Active and inactive are the calls of the source. Rule as the data show it: active = growth inhibition above about 70%; inactive = the rest.

Consider `CN(C)c1ccccc1CCCCCCc1ccccc1N(C)C`, for which the growth inhibition is 54% in test [1] (setting [7]); 59% in test [1] (setting [8]); 84% (active) in test [1] (at 50.0 µM); 55% in test [2] (setting [7]); 57% in test [2] (setting [8]); 74.7% (active) in test [2] (at 50.0 µM). For the same compound, the growth inhibition in test [3] (setting [7]) is 76% (active); in test [3] (setting [8]), 72% (active); in test [3] (at 50.0 µM), 87.8% (active); in test [4] (setting [7]) it was 79% (active); in test [4] (setting [8]), 82% (active); in test [4] (at 50.0 µM), 85.2% (active). The growth inhibition in test [5] (setting [7]) is 67%; in test [5] (setting [8]), 50%; in test [5] (at 50.0 µM) it was 80.5% (active); in test [6] (setting [7]) it was 38%; in test [6] (setting [8]), 43%; in test [6] (at 50.0 µM) it was 76.3% (active).
With `CCCCCCCCCCCCCC/C(=C/OCC[N+](C)(C)C)OC(C)=O` (tested in a mixture with another compound), the growth inhibition was 99% (active) in test [1] (setting [7]); 99% (active) in test [1] (setting [8]); 99.7% (active) in test [1] (at 50.0 µM); 99% (active) in test [2] (setting [7]); 100% (active) in test [2] (setting [8]); 99.8% (active) in test [2] (at 50.0 µM). Besides, the growth inhibition is 94% (active) in test [3] (setting [7]); 100% (active) in test [3] (setting [8]); 99.8% (active) in test [3] (at 50.0 µM); 99% (active) in test [4] (setting [7]); 99% (active) in test [4] (setting [8]); 99.3% (active) in test [4] (at 50.0 µM). The growth inhibition was 99% (active) in test [5] (setting [7]); 99% (active) in test [5] (setting [8]); 99.7% (active) in test [5] (at 50.0 µM); 98% (active) in test [6] (setting [7]); 100% (active) in test [6] (setting [8]); 99.7% (active) in test [6] (at 50.0 µM).
As to `CC(C)=CCc1c2c(c3occ(-c4ccc(O)c(O)c4)c(=O)c3c1O)C=CC(C)(C)O2`, the growth inhibition was 16% in test [1] (setting [7]); 90% (active) in test [1] (setting [8]); 90.8% (active) in test [1] (at 50.0 µM); 29% in test [2] (setting [7]); 95% (active) in test [2] (setting [8]); 94.1% (active) in test [2] (at 50.0 µM). Moreover, the growth inhibition in test [3] (setting [7]) was 9%; in test [3] (setting [8]) it was 93% (active); in test [3] (at 50.0 µM), 94.8% (active); in test [4] (setting [7]) it was -25%; in test [4] (setting [8]), 76% (active); in test [4] (at 50.0 µM), 91.5% (active). Moreover, the growth inhibition in test [5] (setting [7]) was -7%; in test [5] (setting [8]), 94% (active); in test [5] (at 50.0 µM), 89% (active); in test [6] (setting [7]), -2%; in test [6] (setting [8]), 90% (active); in test [6] (at 50.0 µM) it was 90.8% (active).
In the case of `CCCCCCC/C=C\C(=O)O`, the growth inhibition in test [1] (setting [7]) is 0%; in test [1] (setting [8]) it was 13%; in test [1] (at 50.0 µM), 35.5%; in test [2] (setting [7]) it was 4%; in test [2] (setting [8]) it was 32%; in test [2] (at 50.0 µM), 17.9%. The growth inhibition in test [3] (setting [7]) was 1%; in test [3] (setting [8]), 38%; in test [3] (at 50.0 µM), 33.6%; in test [4] (setting [7]), 4%; in test [4] (setting [8]), 25%; in test [4] (at 50.0 µM), 38.9%. In addition, the growth inhibition is 5% in test [5] (setting [7]); 23% in test [5] (setting [8]); 6.4% in test [5] (at 50.0 µM); 1% in test [6] (setting [7]); 36% in test [6] (setting [8]); 74.5% (active) in test [6] (at 50.0 µM).
Take `Cc1cc(C2CCCCC2)n(O)c(=O)c1`: the growth inhibition in test [1] (setting [7]) is 98% (active); in test [1] (setting [8]), 99% (active); in test [1] (at 50.0 µM), 98.8% (active); in test [2] (setting [7]), 98% (active); in test [2] (setting [8]), 99% (active); in test [2] (at 50.0 µM) it was 99.2% (active). For the same compound, the growth inhibition was 98% (active) in test [3] (setting [7]); 99% (active) in test [3] (setting [8]); 99.5% (active) in test [3] (at 50.0 µM); 96% (active) in test [4] (setting [7]); 98% (active) in test [4] (setting [8]); 99.3% (active) in test [4] (at 50.0 µM). Further, the growth inhibition in test [5] (setting [7]) is 96% (active); in test [5] (setting [8]), 99% (active); in test [5] (at 50.0 µM), 98.7% (active); in test [6] (setting [7]) it was 98% (active); in test [6] (setting [8]), 99% (active); in test [6] (at 50.0 µM), 99.3% (active).
Take `COc1ccc(-c2c(-c3ccccc3)c(C)nc3nc(SC)nc(SC)c23)cc1OC`: the growth inhibition in test [1] (setting [7]) was 24%; in test [1] (setting [8]) it was 95% (active); in test [1] (at 50.0 µM), 95% (active); in test [2] (setting [7]), 0%; in test [2] (setting [8]), 96% (active); in test [2] (at 50.0 µM), 95% (active). The growth inhibition in test [3] (setting [7]) is 12%; in test [3] (setting [8]), 97% (active); in test [3] (at 50.0 µM), 94.2% (active); in test [4] (setting [7]) it was -2%; in test [4] (setting [8]) it was 92% (active); in test [4] (at 50.0 µM), 94.7% (active). The growth inhibition in test [5] (setting [7]) is -20%; in test [5] (setting [8]), 94% (active); in test [5] (at 50.0 µM), 94.6% (active); in test [6] (setting [7]) it was 2%; in test [6] (setting [8]), 96% (active); in test [6] (at 50.0 µM), 94.6% (active).
As for `Fc1ccc2nncc(SCc3ccccc3)c2c1`, the growth inhibition in test [1] (setting [7]) was 1%; in test [1] (setting [8]), 97% (active); in test [1] (at 50.0 µM), 97.9% (active); in test [2] (setting [7]) it was 10%; in test [2] (setting [8]) it was 99% (active); in test [2] (at 50.0 µM), 97.2% (active). Moreover, the growth inhibition is 11% in test [3] (setting [7]); 98% (active) in test [3] (setting [8]); 93.2% (active) in test [3] (at 50.0 µM); 3% in test [4] (setting [7]); 95% (active) in test [4] (setting [8]); 91.5% (active) in test [4] (at 50.0 µM). Moreover, the growth inhibition in test [5] (setting [7]) is 2%; in test [5] (setting [8]) it was 97% (active); in test [5] (at 50.0 µM) it was 97% (active); in test [6] (setting [7]), -2%; in test [6] (setting [8]) it was 98% (active); in test [6] (at 50.0 µM), 95.5% (active).
As for `COc1ccc(CN2COc3c(cc(C)c4cccnc34)C2)cc1`, the growth inhibition is 14% in test [1] (setting [7]); 92% (active) in test [1] (setting [8]); 65% in test [1] (at 50.0 µM); 8% in test [2] (setting [7]); 93% (active) in test [2] (setting [8]); 47.5% in test [2] (at 50.0 µM). Besides, the growth inhibition in test [3] (setting [7]) is 23%; in test [3] (setting [8]), 92% (active); in test [3] (at 50.0 µM), 64.1%; in test [4] (setting [7]), 16%; in test [4] (setting [8]) it was 93% (active); in test [4] (at 50.0 µM) it was 39.9%. Moreover, the growth inhibition in test [5] (setting [7]) is -3%; in test [5] (setting [8]), 95% (active); in test [5] (at 50.0 µM), 61.4%; in test [6] (setting [7]) it was 20%; in test [6] (setting [8]), 93% (active); in test [6] (at 50.0 µM), 79.9% (active).
Consider `O=C(NC1CCN(Cc2ccccc2)CC1)c1ccc(I)cc1`, for which the growth inhibition is 40% in test [1] (setting [7]); 59% in test [1] (setting [8]); 68% in test [1] (at 50.0 µM); 46% in test [2] (setting [7]); 62% in test [2] (setting [8]); 49.7% in test [2] (at 50.0 µM). The growth inhibition in test [3] (setting [7]) was 52%; in test [3] (setting [8]) it was 87% (active); in test [3] (at 50.0 µM) it was 74.6% (active); in test [4] (setting [7]), 81% (active); in test [4] (setting [8]), 88% (active); in test [4] (at 50.0 µM), 77.2% (active). The growth inhibition was 60% in test [5] (setting [7]); 49% in test [5] (setting [8]); 74.3% (active) in test [5] (at 50.0 µM); 53% in test [6] (setting [7]); 78% (active) in test [6] (setting [8]); 76.8% (active) in test [6] (at 50.0 µM).

The values above are taken from PubChem BioAssay (NCI).
